Tests used:
Assay in all cases: protein binding microarray; high values mean tight binding
Conditions in all cases: dsDNA, one strand shown
RELARELA (p65 homodimer) = RELARELA (p65 homodimer) (Homo sapiens, UniProt Q04206 1-307)
p50p50 homodimer = p50p50 homodimer (Homo sapiens, UniProt P19838 7-356)
p52p52 homodimer = target: T1, p52p52 homodimer (Homo sapiens, UniProt Q00653 4-332)
T1 sequence: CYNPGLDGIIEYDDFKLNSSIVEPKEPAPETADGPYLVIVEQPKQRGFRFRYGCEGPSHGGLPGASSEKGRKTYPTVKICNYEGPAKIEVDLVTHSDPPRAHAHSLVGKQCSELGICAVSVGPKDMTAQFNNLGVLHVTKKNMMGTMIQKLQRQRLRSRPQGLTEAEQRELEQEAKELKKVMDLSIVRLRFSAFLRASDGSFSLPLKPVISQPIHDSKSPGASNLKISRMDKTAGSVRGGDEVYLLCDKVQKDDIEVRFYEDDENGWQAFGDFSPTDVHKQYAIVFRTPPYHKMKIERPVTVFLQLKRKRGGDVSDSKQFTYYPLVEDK

[1] = target: RELA (p65) subunit of heterodimer;p50 subunit (Homo sapiens;Homo sapiens, UniProt Q04206;P19838 1-307;7-356)
Chain of RELA (p65) subunit of heterodimer;p50 subunit (Q04206 1-307, chain 1 of 2): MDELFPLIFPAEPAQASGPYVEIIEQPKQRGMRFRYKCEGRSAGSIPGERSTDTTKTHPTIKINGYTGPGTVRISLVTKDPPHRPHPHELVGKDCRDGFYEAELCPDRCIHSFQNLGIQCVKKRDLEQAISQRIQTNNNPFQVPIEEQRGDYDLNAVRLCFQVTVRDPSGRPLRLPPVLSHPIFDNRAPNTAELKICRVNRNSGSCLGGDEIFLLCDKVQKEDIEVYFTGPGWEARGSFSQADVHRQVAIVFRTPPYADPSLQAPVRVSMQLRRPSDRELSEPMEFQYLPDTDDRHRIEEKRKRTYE
Chain of RELA (p65) subunit of heterodimer;p50 subunit (P19838 7-356, chain 2 of 2): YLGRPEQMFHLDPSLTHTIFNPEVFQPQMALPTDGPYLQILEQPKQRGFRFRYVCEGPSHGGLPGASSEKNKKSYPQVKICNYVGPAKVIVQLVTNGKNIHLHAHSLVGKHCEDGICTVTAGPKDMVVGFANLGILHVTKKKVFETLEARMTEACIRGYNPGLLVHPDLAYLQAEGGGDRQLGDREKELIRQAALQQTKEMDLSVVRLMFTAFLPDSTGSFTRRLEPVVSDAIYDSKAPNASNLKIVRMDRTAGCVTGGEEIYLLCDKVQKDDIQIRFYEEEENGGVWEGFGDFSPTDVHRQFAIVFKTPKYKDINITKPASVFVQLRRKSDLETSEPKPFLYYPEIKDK

[2] = target: RELA (p65) subunit of heterodimer;p52 subunit (Homo sapiens;Homo sapiens, UniProt Q04206;Q00653 1-307;4-332)
RELB subunit;p50 subunit = RELB subunit;p50 subunit (Homo sapiens;Homo sapiens, UniProt Q01201;P19838 120-401;7-356)
RELB subunit;p52 subunit = target: T2, RELB subunit;p52 subunit (Homo sapiens;Homo sapiens, UniProt Q01201;Q00653 120-401;4-332)
T2 sequence 1: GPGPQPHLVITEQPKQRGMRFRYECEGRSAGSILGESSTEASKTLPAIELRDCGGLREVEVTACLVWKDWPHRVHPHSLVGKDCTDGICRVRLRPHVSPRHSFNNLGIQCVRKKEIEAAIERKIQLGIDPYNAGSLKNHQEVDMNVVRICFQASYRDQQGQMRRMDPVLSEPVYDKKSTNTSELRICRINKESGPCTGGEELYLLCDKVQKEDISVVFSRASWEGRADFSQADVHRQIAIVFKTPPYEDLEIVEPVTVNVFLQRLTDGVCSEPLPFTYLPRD
T2 sequence 2: T1 sequence

[3] = target: C-Rel subunit;p50 subunit (Homo sapiens;Homo sapiens, UniProt Q04864;P19838 1-285;7-356)
[4] = target: T3, C-Rel subunit;p52 subunit (Homo sapiens;Homo sapiens, UniProt Q04864;Q00653 1-285;4-332)
T3 sequence 1: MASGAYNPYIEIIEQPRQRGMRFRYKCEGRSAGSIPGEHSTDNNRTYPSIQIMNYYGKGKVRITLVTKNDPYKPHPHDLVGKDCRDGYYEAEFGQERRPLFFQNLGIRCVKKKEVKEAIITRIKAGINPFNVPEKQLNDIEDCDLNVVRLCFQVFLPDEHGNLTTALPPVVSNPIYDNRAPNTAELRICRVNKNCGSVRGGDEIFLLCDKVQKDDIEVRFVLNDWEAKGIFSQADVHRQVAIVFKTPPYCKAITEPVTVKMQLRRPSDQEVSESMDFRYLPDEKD
T3 sequence 2: T1 sequence

Chain of RELARELA (p65 homodimer) (Q04206 1-307): as the sequence (Q04206 1-307, chain 1 of 2) above
Chain of p50p50 homodimer (P19838 7-356): as the sequence (P19838 7-356, chain 2 of 2) above

Sequence	binding signal (RELARELA (p65 homodimer))	binding signal (p50p50 homodimer)	binding signal (p52p52 homodimer)	binding signal [1]	binding signal [2]	binding signal (RELB subunit;p50 subunit)	binding signal (RELB subunit;p52 subunit)	binding signal [3]	binding signal [4]
GAGTTGGCCCT	-0.84 z-score	-1.24 z-score	-0.495 z-score	-0.546 z-score	-0.734 z-score	-0.243 z-score	-0.397 z-score	-0.778 z-score	-0.623 z-score
AAAAGGATCCT	-0.683 z-score	-1.24 z-score	-0.703 z-score	-1.11 z-score	-1.09 z-score	-1.05 z-score	-0.866 z-score	-1.6 z-score	-0.998 z-score
CAGAACCTCCT	-0.658 z-score	-1.31 z-score	-0.791 z-score	-0.921 z-score	-0.938 z-score	-0.924 z-score	-0.944 z-score	-1.48 z-score	-0.853 z-score
AGGAATATCCC	1.97 z-score	0.155 z-score	0.511 z-score	0.866 z-score	0.83 z-score	0.0984 z-score	0.231 z-score	0.402 z-score	0.834 z-score
GAATATTCCCT	1.37 z-score	1.19 z-score	1.3 z-score	1.24 z-score	1.28 z-score	1.04 z-score	1.2 z-score	0.882 z-score	1.16 z-score
CAGTAGACCCC	-0.444 z-score	-0.398 z-score	-0.423 z-score	-0.397 z-score	-0.485 z-score	-0.472 z-score	-0.384 z-score	-0.501 z-score	-0.439 z-score
AGATGGTTCCT	-0.148 z-score	-2.29 z-score	-0.605 z-score	-0.843 z-score	-0.727 z-score	-0.879 z-score	-0.835 z-score	-1.36 z-score	-0.824 z-score
GAGGTGGTCCT	-0.284 z-score	-0.198 z-score	-0.03 z-score	-0.746 z-score	-0.496 z-score	-0.46 z-score	-0.352 z-score	-1.08 z-score	-0.521 z-score
GAAATCCTCCT	-0.0844 z-score	-0.961 z-score	-0.613 z-score	-0.658 z-score	-0.961 z-score	-0.979 z-score	-0.866 z-score	-0.982 z-score	-0.715 z-score
AAGTATTCCCT	0.729 z-score	0.846 z-score	0.794 z-score	0.606 z-score	0.612 z-score	0.683 z-score	0.852 z-score	0.812 z-score	0.523 z-score
AAGGGTTTCCC	2.18 z-score	0.668 z-score	1.31 z-score	1.15 z-score	1.43 z-score	0.696 z-score	1.17 z-score	1.07 z-score	1.57 z-score
GAGGTAGTCCC	0.343 z-score	0.907 z-score	0.506 z-score	0.436 z-score	0.326 z-score	0.57 z-score	0.233 z-score	0.447 z-score	0.318 z-score
CAATGTGTCCT	0.249 z-score	-1.04 z-score	-0.284 z-score	-0.926 z-score	-0.828 z-score	-0.731 z-score	-0.475 z-score	-0.887 z-score	-0.764 z-score
CGGGGTTCCCC	2.62 z-score	0.899 z-score	3.05 z-score	2.3 z-score	2.64 z-score	1.93 z-score	2.28 z-score	2.2 z-score	3.29 z-score
GGAGTCTCCCC	1.17 z-score	0.531 z-score	0.409 z-score	1.27 z-score	0.997 z-score	0.547 z-score	0.514 z-score	0.822 z-score	0.954 z-score
